Measured values taken from ChEMBL document CHEMBL1961873, “Compounds: GSK PKIS; Assays: Nanosyn kinase panel” (2012).

Tests used:
[1] = target: Sphingosine kinase 1 (Homo sapiens) (UniProt Q9NYA1); details: at 1 µM;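 note: mean SPHK1 inhibition value reported from the GSK PKIS kinase panel screen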
[2] = target: T1, Sphingosine kinase 2 (Homo sapiens) (UniProt Q9NRA0); details: at 0.1 µM
T1 sequence (whole entry): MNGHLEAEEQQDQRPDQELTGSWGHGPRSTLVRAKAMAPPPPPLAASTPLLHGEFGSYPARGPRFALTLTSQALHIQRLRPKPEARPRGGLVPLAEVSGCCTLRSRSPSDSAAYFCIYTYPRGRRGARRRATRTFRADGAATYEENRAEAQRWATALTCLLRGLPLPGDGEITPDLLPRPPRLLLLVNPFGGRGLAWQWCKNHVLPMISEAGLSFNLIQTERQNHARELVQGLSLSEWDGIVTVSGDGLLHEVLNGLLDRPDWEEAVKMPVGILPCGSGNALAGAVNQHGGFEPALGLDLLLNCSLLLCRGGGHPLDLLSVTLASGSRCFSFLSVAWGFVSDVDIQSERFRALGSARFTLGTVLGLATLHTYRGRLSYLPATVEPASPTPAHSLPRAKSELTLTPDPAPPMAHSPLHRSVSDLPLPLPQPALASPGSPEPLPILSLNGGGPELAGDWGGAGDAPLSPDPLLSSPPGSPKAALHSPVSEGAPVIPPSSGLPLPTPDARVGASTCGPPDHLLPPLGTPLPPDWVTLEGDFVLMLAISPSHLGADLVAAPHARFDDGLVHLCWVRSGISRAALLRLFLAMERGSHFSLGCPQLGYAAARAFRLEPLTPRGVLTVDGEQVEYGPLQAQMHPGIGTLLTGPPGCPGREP

[3] = target: T1, Sphingosine kinase 2 (Homo sapiens); details: at 1 µM
[4] = target: Casein kinase II subunit alpha (Homo sapiens) (UniProt P68400); details: at 0.1 µM
Sequence of Casein kinase II subunit alpha (Homo sapiens) (P68400 whole entry, looked up): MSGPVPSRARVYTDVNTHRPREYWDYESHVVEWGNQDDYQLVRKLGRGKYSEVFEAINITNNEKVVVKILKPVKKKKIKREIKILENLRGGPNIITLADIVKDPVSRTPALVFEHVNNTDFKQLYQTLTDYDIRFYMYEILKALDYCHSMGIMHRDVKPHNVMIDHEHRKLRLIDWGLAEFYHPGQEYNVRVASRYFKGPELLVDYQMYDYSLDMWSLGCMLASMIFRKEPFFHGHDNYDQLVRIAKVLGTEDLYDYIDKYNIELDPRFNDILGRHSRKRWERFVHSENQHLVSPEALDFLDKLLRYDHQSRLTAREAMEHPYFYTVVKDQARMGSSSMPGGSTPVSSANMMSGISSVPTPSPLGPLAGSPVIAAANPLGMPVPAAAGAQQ

[5] = target: Casein kinase II subunit alpha (Homo sapiens) (UniProt P68400); details: at 1 µM
[6] = target: T2, Inhibitor of nuclear factor kappa-B kinase subunit alpha (Homo sapiens) (UniProt O15111); details: at 0.1 µM
T2 sequence (whole entry): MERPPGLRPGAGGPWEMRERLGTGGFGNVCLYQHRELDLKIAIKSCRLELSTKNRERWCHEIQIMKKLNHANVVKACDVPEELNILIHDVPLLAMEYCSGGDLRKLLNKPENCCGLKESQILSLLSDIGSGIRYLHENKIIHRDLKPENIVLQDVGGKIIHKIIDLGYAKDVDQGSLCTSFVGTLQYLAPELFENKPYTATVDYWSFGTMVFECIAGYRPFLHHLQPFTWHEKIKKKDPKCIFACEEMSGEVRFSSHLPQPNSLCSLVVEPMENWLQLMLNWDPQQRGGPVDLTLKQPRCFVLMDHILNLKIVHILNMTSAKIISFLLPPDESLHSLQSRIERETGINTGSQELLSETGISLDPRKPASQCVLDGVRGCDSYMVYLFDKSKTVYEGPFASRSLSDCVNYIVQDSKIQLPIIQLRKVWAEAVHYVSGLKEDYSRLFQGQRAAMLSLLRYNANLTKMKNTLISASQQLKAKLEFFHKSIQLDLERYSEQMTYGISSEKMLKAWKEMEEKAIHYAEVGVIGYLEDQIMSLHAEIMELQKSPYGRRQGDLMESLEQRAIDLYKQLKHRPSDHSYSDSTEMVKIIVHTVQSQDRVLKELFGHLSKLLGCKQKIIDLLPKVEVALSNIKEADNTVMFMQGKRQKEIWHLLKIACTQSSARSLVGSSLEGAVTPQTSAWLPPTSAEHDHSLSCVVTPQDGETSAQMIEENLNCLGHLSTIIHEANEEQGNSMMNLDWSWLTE

[7] = target: T2, Inhibitor of nuclear factor kappa-B kinase subunit alpha (Homo sapiens); details: at 1 µM
[8] = target: T3, Inhibitor of nuclear factor kappa-B kinase subunit beta (Homo sapiens) (UniProt O14920); details: at 0.1 µM
T3 sequence (whole entry): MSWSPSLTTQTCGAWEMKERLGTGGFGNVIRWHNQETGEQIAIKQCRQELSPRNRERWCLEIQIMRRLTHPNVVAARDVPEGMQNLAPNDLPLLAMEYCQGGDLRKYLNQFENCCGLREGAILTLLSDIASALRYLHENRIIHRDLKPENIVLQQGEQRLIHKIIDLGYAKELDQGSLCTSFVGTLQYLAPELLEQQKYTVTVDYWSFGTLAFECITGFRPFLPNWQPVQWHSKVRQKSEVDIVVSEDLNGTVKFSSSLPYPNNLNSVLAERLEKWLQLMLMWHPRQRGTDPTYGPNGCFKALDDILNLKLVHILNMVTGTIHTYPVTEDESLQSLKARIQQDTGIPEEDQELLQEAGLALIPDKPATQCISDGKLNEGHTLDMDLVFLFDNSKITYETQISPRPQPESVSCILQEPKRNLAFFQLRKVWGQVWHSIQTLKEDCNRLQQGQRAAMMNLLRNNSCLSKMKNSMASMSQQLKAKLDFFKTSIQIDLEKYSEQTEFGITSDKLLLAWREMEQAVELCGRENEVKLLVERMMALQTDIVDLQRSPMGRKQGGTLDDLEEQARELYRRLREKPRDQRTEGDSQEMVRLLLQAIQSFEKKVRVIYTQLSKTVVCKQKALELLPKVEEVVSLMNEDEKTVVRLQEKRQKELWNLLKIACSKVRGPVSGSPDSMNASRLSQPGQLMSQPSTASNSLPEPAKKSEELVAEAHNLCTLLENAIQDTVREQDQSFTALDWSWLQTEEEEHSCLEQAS

[9] = target: T3, Inhibitor of nuclear factor kappa-B kinase subunit beta (Homo sapiens); details: at 1 µM
[10] = target: T4, Inhibitor of nuclear factor kappa-B kinase subunit epsilon (Homo sapiens) (UniProt Q14164); details: at 0.1 µM
T4 sequence (whole entry): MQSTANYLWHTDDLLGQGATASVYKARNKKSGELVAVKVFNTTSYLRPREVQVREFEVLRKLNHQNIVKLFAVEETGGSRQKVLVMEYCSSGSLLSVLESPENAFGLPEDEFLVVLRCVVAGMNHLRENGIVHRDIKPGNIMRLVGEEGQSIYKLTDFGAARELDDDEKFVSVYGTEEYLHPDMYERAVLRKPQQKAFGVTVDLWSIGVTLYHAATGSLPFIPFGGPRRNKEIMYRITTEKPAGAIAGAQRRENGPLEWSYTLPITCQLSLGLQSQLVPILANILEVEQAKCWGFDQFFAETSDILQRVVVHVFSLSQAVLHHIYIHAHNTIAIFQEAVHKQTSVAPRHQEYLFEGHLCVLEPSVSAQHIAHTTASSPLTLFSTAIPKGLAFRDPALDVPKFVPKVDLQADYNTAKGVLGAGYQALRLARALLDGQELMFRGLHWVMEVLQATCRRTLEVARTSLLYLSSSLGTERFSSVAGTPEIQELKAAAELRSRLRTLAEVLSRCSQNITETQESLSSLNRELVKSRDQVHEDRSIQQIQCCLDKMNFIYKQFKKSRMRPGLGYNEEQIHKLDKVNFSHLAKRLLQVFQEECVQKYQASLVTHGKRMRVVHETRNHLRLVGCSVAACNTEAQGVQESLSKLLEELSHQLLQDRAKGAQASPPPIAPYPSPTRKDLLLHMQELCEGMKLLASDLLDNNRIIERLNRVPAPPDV

[11] = target: T4, Inhibitor of nuclear factor kappa-B kinase subunit epsilon (Homo sapiens); details: at 1 µM
[12] = target: T5, Serine/threonine-protein kinase Nek1 (Homo sapiens) (UniProt Q96PY6); details: at 0.1 µM
T5 sequence (whole entry): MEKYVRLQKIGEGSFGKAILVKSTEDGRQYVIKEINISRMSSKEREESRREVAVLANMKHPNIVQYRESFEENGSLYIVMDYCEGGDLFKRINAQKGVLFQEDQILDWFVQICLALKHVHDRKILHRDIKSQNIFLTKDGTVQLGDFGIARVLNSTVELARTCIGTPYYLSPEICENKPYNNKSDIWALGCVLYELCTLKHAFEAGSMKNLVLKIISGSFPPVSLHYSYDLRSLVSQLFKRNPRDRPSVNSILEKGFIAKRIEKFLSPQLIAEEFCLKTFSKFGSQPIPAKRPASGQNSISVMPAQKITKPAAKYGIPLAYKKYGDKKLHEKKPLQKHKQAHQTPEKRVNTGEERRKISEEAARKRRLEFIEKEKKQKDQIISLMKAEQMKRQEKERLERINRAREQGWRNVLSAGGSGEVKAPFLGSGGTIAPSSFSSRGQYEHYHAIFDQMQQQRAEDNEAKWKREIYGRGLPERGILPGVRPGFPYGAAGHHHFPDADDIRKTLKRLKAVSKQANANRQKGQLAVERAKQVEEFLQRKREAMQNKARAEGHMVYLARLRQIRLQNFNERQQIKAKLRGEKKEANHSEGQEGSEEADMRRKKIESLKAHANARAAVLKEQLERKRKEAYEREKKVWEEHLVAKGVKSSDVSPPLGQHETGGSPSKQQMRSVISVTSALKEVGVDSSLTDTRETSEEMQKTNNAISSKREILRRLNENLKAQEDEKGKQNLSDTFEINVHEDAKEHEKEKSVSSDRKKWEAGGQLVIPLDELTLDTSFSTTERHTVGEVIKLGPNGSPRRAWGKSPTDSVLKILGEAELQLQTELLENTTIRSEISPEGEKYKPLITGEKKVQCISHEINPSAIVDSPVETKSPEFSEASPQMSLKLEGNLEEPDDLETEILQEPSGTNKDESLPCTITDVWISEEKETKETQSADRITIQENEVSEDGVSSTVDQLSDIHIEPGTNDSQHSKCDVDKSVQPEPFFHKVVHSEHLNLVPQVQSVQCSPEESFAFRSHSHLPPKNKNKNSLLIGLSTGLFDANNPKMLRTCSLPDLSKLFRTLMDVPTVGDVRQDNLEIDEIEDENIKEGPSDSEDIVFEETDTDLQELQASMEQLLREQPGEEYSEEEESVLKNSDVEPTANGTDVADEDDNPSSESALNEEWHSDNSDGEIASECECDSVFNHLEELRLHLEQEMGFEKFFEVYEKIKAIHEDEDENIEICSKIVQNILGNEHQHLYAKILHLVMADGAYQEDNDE

[13] = target: T5, Serine/threonine-protein kinase Nek1 (Homo sapiens); details: at 1 µM
[14] = target: T6, Serine/threonine-protein kinase Nek2 (Homo sapiens) (UniProt P51955); details: at 0.1 µM
T6 sequence (whole entry): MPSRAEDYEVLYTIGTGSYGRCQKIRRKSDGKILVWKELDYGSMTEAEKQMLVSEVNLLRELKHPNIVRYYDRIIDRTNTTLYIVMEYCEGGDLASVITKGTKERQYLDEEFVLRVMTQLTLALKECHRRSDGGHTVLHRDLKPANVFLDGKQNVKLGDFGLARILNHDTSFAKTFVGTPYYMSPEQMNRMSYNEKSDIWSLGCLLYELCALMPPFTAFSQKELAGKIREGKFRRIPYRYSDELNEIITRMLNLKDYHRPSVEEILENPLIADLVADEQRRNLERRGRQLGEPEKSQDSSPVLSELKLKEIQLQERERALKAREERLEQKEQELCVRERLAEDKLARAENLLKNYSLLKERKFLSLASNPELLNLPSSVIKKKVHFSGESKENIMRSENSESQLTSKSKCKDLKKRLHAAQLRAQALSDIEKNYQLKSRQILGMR

[15] = target: T6, Serine/threonine-protein kinase Nek2 (Homo sapiens); details: at 1 µM
[16] = target: Serine/threonine-protein kinase Nek6 (Homo sapiens) (UniProt Q9HC98); details: at 0.1 µM
Sequence of Serine/threonine-protein kinase Nek6 (Homo sapiens) (Q9HC98 whole entry): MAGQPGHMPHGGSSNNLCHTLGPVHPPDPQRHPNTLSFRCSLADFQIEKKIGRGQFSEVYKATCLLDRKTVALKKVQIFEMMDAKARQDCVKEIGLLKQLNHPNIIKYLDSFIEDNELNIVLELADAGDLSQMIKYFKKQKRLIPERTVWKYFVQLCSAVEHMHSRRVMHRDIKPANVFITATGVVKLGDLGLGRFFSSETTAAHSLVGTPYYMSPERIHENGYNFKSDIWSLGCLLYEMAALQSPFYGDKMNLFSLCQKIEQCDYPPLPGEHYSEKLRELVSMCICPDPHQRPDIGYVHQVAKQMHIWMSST

[17] = target: Serine/threonine-protein kinase Nek6 (Homo sapiens) (UniProt Q9HC98); details: at 1 µM
[18] = target: Serine/threonine-protein kinase Nek7 (Homo sapiens) (UniProt Q8TDX7); details: at 0.1 µM
Sequence of Serine/threonine-protein kinase Nek7 (Homo sapiens) (Q8TDX7 whole entry, looked up): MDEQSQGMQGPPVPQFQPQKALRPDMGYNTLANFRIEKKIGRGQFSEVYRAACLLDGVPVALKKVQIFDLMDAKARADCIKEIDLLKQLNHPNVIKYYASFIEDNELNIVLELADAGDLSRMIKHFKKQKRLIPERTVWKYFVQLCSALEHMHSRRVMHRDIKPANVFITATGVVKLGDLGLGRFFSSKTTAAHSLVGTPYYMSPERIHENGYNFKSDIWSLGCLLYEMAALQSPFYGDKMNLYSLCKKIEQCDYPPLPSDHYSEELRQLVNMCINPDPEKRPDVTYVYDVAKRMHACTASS

[19] = target: Serine/threonine-protein kinase Nek7 (Homo sapiens) (UniProt Q8TDX7); details: at 1 µM
[20] = target: T7, Serine/threonine-protein kinase Nek9 (Homo sapiens) (UniProt Q8TD19); details: at 0.1 µM;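 note: reported value is the mean percent inhibition of NEK9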
T7 sequence (whole entry): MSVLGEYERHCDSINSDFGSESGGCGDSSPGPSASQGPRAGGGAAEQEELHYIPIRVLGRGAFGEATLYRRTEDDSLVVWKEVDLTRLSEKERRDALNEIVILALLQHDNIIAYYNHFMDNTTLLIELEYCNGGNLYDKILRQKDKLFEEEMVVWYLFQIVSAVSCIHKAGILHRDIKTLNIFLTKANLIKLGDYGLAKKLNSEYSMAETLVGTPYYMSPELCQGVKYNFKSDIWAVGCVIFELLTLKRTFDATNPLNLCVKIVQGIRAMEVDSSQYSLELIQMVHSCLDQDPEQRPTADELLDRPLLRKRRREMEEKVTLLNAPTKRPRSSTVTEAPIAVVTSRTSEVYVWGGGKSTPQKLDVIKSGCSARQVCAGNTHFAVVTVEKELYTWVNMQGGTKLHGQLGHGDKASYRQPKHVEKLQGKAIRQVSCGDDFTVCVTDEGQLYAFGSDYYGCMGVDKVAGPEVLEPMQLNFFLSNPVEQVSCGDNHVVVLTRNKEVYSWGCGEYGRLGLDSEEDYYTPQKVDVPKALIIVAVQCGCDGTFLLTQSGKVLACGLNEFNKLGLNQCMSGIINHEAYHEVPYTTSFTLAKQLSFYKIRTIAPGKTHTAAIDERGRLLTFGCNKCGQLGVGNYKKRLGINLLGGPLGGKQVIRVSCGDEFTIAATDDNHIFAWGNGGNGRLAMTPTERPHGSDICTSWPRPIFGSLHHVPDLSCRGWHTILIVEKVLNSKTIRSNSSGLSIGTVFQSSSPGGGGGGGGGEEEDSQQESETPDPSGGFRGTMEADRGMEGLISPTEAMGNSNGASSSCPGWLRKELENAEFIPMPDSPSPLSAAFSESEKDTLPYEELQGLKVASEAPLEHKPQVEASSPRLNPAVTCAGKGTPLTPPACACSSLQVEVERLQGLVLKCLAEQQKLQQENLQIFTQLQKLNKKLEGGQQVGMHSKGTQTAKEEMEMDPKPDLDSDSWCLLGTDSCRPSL

Sequence of Sphingosine kinase 1 (Homo sapiens) (Q9NYA1 whole entry): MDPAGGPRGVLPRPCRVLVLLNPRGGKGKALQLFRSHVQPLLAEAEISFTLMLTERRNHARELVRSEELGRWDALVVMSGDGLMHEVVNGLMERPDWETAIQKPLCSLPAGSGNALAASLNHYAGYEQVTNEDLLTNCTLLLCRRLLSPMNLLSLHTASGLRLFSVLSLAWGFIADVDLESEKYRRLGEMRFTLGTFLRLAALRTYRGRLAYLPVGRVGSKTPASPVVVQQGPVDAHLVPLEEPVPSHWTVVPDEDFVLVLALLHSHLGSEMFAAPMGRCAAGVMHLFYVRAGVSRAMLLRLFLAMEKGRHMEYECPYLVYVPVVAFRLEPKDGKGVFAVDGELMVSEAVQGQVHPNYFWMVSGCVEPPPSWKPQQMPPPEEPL

COc1cc2ncn(-c3cc(OCc4ccccc4C(F)(F)F)c(C(N)=O)s3)c2cc1OC
inhibition [1]: -5.26%
inhibition [2]: 0.75%
inhibition [3]: -2%
inhibition [4]: 7.47%
inhibition [5]: 8.83%
inhibition [6]: 9.42%
inhibition [7]: 3.6%
inhibition [8]: 5.69%
inhibition [9]: 5.75%
inhibition [10]: 6.51%
inhibition [11]: 5.84%
inhibition [12]: 3.95%
inhibition [13]: 19.1%
inhibition [14]: 6.41%
inhibition [15]: 17.1%
inhibition [16]: 0.15%
inhibition [17]: 2.1%
inhibition [18]: 3.29%
inhibition [19]: 5.2%
inhibition [20]: 16.7%

COc1cc(C=NNc2ncnc3c2cnn3-c2ccccc2)ccc1O
inhibition [1]: -3.84%
inhibition [2]: -0.52%
inhibition [3]: -2.55%
inhibition [4]: 9.38%
inhibition [5]: 41.6%
inhibition [6]: 10.6%
inhibition [7]: -1.27%
inhibition [8]: 3.33%
inhibition [9]: -0.52%
inhibition [10]: 3.38%
inhibition [11]: 8.67%
inhibition [12]: 3.59%
inhibition [13]: 15.8%
inhibition [14]: 2.6%
inhibition [15]: 3.58%
inhibition [16]: 1.23%
inhibition [17]: -0.37%
inhibition [18]: 3.01%
inhibition [19]: 5.26%
inhibition [20]: 3.36%
